From PubChem BioAssay AID652115 (Broad Institute, 2013)
Out of some 330,000 compounds screened, about 3,800 (1.2%) were called active. No stated cut-off is given here; in the data, active means inhibition above about 15%; inconclusive means no clear call, values can overlap the other calls; inactive means below that. What follows is part of a selection rich in actives, with near analogues and random picks from the rest.

biological target: NAD-dependent protein deacylase sirtuin-5, mitochondrial (Homo sapiens) (UniProt Q9NXA8); test: SIRT5 desuccinylase inhibitors, primary screen, biochemical, fluorescence imaging, single point, set 5 (AID 652115); details: Purified SirT5, succinyl-peptide AMC, trypsin-coupled fluorescence; at 15 µM; stronger effect = higher value
Sequence (Q9NXA8 whole entry, looked up): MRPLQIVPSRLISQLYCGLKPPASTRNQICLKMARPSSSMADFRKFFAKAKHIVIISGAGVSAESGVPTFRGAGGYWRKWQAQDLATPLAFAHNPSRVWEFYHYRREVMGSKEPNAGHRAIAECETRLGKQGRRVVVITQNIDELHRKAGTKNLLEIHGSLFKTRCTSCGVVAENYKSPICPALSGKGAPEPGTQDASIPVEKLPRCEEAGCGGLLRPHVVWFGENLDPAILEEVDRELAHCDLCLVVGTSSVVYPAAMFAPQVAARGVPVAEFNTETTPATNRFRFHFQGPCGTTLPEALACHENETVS

Structure (SMILES)	inhibition
COc1ccc(S(=O)(=O)N(C)C[C@@H]2OCCCC[C@@H](C)Oc3ccc(NS(=O)(=O)c4ccccc4)cc3C(=O)N([C@@H](C)CO)C[C@H]2C)cc1	4.81% (inactive)
CCCNC(=O)N1[C@H](CO)[C@@H]2c3ccccc3N(C(=O)C3CC3)C[C@@H]21	1.05% (inactive)
COc1ccc(S(=O)(=O)NCCc2c[nH]c3ccccc23)cc1OC	21.4% (active)
Nc1nc2c(ncn2[C@@H]2O[C@H](CNCc3ccc(OCCCN4CCOCC4)cc3)[C@@H](O)[C@H]2O)c(=O)[nH]1	22.3% (active)
C[C@@H]1CN([C@@H](C)CO)C(=O)c2cc(NC(=O)Nc3cccc4ccccc34)ccc2O[C@@H](C)CCCCO[C@@H]1CN(C)S(=O)(=O)c1ccc(Cl)cc1	18.7% (active)
C[C@@H]1CN([C@@H](C)CO)C(=O)c2cccc(NC(=O)CCCCCC(=O)Nc3ccccc3N)c2O[C@H]1CN(C)C(=O)Nc1ccccc1	-0.269% (inactive)
CCCN(C)C[C@H]1Oc2ncc(C#CCOC)cc2C(=O)N([C@@H](C)CO)C[C@H]1C	0.664% (inactive)
COc1ccccc1OCC(=O)OCc1cc(-c2ccco2)on1	18.8% (active)
CCc1nnc(NS(=O)(=O)c2ccc(NC(=S)NC(=O)/C=C/c3cccs3)cc2)s1	9.43% (inactive)
CNC(=O)c1ccc2nc(NC(C)=O)sc2c1	17.4% (active)
COc1cccc(CNc2nc(NCc3cccs3)nc3ccsc23)c1	-1.12% (inactive)
C[C@H](CO)N1C[C@H](C)[C@@H](CN(C)CC2CCOCC2)Oc2ncc(C#Cc3ccc(F)cc3)cc2C1=O	-1.14% (inactive)
O=C(O)C[C@@H]1C[C@@H]2c3cc(NC(=O)Nc4ccccc4)ccc3O[C@@H]2[C@H](CO)O1	-3.63% (inactive)
Cc1ccc(-c2cnc3c(c2)C(=O)N([C@@H](C)CO)C[C@H](C)[C@H](CN(C)C(=O)c2cccnc2)O3)cc1	1.09% (inactive)
C[C@@H]1CN([C@H](C)CO)C(=O)c2cc(NC(=O)C3CC3)ccc2O[C@@H]1CN(C)C	-4.11% (inactive)
COc1ccc(C[C@@H]2CCc3cnnn3COC[C@H](c3ccccc3)NC2=O)cc1	2.11% (inactive)
C/C=C/c1ccc([C@H]2[C@@H](CO)N(C(=O)C3CC3)[C@@H]2CNC(=O)NC(C)C)cc1	-3.13% (inactive)
COCC#Cc1ccc2c(c1)O[C@H](CN(C)C(=O)CN(C)C)[C@@H](C)CN([C@H](C)CO)S2(=O)=O	1.54% (inactive)
Cc1ccc(Cn2cc(CN3CC(N4CCN(C)CC4)CS3(=O)=O)nn2)cc1 (centres undefined)	3.71% (inactive)
COc1ccc(S(=O)(=O)N(C)C[C@H]2OCCCC[C@H](C)Oc3ccc(NS(=O)(=O)c4ccc(F)cc4)cc3C(=O)N([C@@H](C)CO)C[C@@H]2C)cc1	20.4% (active)
COc1cccc(/C=N/Nc2ccc(S(=O)(=O)Nc3ccccc3C(=O)O)cc2[N+](=O)[O-])c1O	19% (active)
CCCNC(=O)N1[C@@H](C#N)[C@H](c2ccc(-c3ccc(C(=O)N(C)C)cc3)cc2)[C@@H]1CO	4.75% (inactive)
COc1cccc(C#Cc2ccc3c(c2)[C@H]2[C@H](CCN2C(=O)CC2CC2)[C@H](CO)N3)c1	0.183% (inactive)

Structure (SMILES)	inhibition
CC1COc2ccccc2N1C(=O)c1cccnc1Cl (centres undefined)	-1.34% (inactive)
CCOC(=O)c1c(-c2ccccc2)oc2ccc(OCC(N)=O)cc12	22.2% (active)
COc1ccc(Br)cc1/C=N/Nc1ccc(S(=O)(=O)Nc2ccccc2C(=O)O)cc1[N+](=O)[O-]	47.2% (active)
C[C@H]1CN([C@@H](C)CO)C(=O)Cc2cc(NC(=O)Cn3cnnn3)ccc2O[C@H]1CN(C)Cc1ccc(C(=O)O)cc1	18% (active)
COc1ccccc1-c1cnc2c(c1)C(=O)N([C@@H](C)CO)C[C@@H](C)[C@H](CN(C)Cc1cccnc1)O2	0.854% (inactive)
CCOC(=O)c1ccc(Nc2cc3ccccc3c(=O)[nH]2)cc1	-0.372% (inactive)
COCC(=O)Nc1ccc2c(c1)OC[C@@H](C)N(C(=O)c1cnccn1)C[C@H](C)[C@H](OC)CN(C)C2=O	-3.74% (inactive)
CC(Oc1ccccc1F)C(=O)NN (centres undefined)	5.06% (inactive)
O=C(Nc1c(C(=O)N2CCCCC2)cnn1-c1ccccc1)c1ccco1	0.316% (inactive)
Cc1cccc(-n2c(C)cc(/C=N\NC(=O)c3cccs3)c2C)c1	-1.07% (inactive)
CC(C)(C)OC(=O)N[C@H](C(=O)OC(C)(C)C)c1ccc(Br)cc1	0.762% (inactive)
Cc1ccc(NC2=C(Cl)C(=O)OC2OC(=O)c2ccccc2C)cc1 (centres undefined)	17.3% (active)
O=C(C[C@@H]1C=C[C@@H](NC(=O)C2CC2)[C@H](CO)O1)NCCCN1CCOCC1	4.53% (inactive)
COc1ccc(C2NC(=O)N(C)C(C)=C2[N+](=O)[O-])cc1 (centres undefined)	2.48% (inactive)
Cc1ccc(C(=O)NCC(=O)NC2CC2)cc1	-1.54% (inactive)
COc1cccc(-c2ccc3n(c2=O)C[C@@H]2[C@@H](CO)[C@H](C(=O)N4CCCCC4)N[C@H]32)c1	-26.1% (inactive)
O=C(Nc1ccccc1F)N1C[C@@H]2[C@H](c3ccccc31)[C@@H](CO)N2C(=O)Nc1ccccc1	-0.735% (inactive)
C/C=C/c1ccc2c(c1)O[C@@H](CN(C)S(=O)(=O)c1ccc(F)cc1)[C@@H](C)CN([C@H](C)CO)S2(=O)=O	7.93% (inactive)
CO[C@@H]1CN(C)C(=O)c2cc(NC(=O)c3cnccn3)ccc2OC[C@@H](C)N(C(=O)C2CC2)C[C@@H]1C	2.16% (inactive)
C[C@H]1CN([C@@H](C)CO)C(=O)c2ccccc2-c2ccccc2CO[C@H]1CN(C)C(=O)Nc1ccc(-c2ccccc2)cc1	16.8% (active)
O=C(O)CCCN1C(=O)C2C3c4ccccc4C(c4ccccc43)[C@@H]2C1=O (some centres undefined)	-0.491% (inactive)
C[C@H](CO)N1C[C@H](C)[C@@H](CN(C)S(=O)(=O)c2cccc(F)c2)Oc2cc(C#CCN(C)C)ccc2S1(=O)=O	0.005% (inactive)
CN(C)C(=O)c1ccc(-c2ccccc2[C@@H]2[C@@H](C#N)N(C(=O)C3CCCC3)[C@H]2CO)cc1	-3.26% (inactive)

Structure (SMILES)	inhibition
C/C=C/c1cnc2c(c1)C(=O)N([C@@H](C)CO)C[C@@H](C)[C@@H](CN(C)C(=O)c1cnccn1)O2	-1.71% (inactive)
COc1cccc(S(=O)(=O)N(C)C[C@H]2Oc3cc(C#CCN(C)C)ccc3S(=O)(=O)N([C@H](C)CO)C[C@H]2C)c1	2.32% (inactive)
C[C@@H]1CN([C@@H](C)CO)S(=O)(=O)c2ccc(C#CCN(C)C)cc2O[C@@H]1CN(C)C(=O)CC1CC1	1.11% (inactive)
CO[C@H]1CN(C)C(=O)c2ccc(NS(=O)(=O)c3cn(C)cn3)cc2OC[C@@H](C)N(CC2CC2)C[C@H]1C	10.4% (inactive)
CCCC(=O)Nc1ccc2c(c1)C(=O)N(C)C[C@H](OC)[C@@H](C)CN(C(C)=O)[C@H](C)CO2	0.113% (inactive)
COc1ccc(CN(C)C[C@H]2Oc3c(NS(=O)(=O)c4ccc(Cl)cc4)cccc3C(=O)N([C@H](C)CO)C[C@H]2C)cc1	-3.94% (inactive)
COCOCCn1cc(CN2CCS(=O)(=O)N(Cc3ccc(-c4ccc(OC)cc4)cc3)C(CC(C)C)C2=O)nn1 (centres undefined)	18.3% (active)
C[C@H](CO)N1C[C@H](C)[C@H](CN(C)C(=O)Nc2ccc3c(c2)OCO3)Oc2cc(C#Cc3ccncc3)ccc2S1(=O)=O	-1.42% (inactive)
CN(Cc1ccccc1F)C[C@H]1[C@@H](c2ccccc2)[C@@H](CO)N1S(C)(=O)=O	0.402% (inactive)
Cc1ccccc1C(=O)OC1OC(=O)C(Cl)=C1Nc1ccccc1 (centres undefined)	-2.37% (inactive)
CC1COc2ccccc2N1S(=O)(=O)c1ccccc1 (centres undefined)	-1.33% (inactive)
COCC(=O)Nc1ccc2c(c1)OC[C@H](C)N(C(=O)c1cnccn1)C[C@@H](C)[C@@H](OC)CN(C)C2=O	10.6% (inactive)
Cc1ccc(C(=O)N/C(=C\c2ccc(F)cc2)C(=O)NCCN2CCOCC2)cc1	-1.92% (inactive)
COc1ccccc1S(=O)(=O)N1CC[C@@H]2[C@H]1c1cc(-c3ccccc3)ccc1N[C@@H]2CO	2.02% (inactive)
C[C@H]1CN([C@@H](C)CO)C(=O)c2cc(C3=CCCCC3)cnc2O[C@@H]1CN(C)C(=O)c1ccc(F)cc1	1.19% (inactive)
Cc1cccc(OC(=O)c2sc3ncn(C)c(=O)c3c2C)c1	6.38% (inactive)
CCCNC(=O)C[C@H]1CC[C@H]2[C@@H](COC[C@@H](O)CN2C(=O)Nc2ccc(Cl)c(Cl)c2)O1	3.46% (inactive)
C[C@@H](O)C#Cc1ccc2c(c1)O[C@@H](CN(C)Cc1cccnc1)[C@@H](C)CN([C@@H](C)CO)S2(=O)=O	-2.24% (inactive)
CCN(CC(=O)NC1CCS(=O)(=O)C1)S(=O)(=O)c1ccccc1 (centres undefined)	20.8% (active)
C=CCC[C@H](Cc1ccc(F)cc1)C(=O)OC[C@@H](NC(=O)[C@@H](CC=C)CC(=O)N[C@H](CO)Cc1ccccc1)C(C)(C)C	0.931% (inactive)
Cc1occc1C(=O)NNC(=S)NCC(C)C	19.4% (active)
Cc1ccccc1NC(=O)Cn1c(=O)n(CC2CCCO2)c(=O)c2ccccc21 (centres undefined)	-0.914% (inactive)
O=C(C[C@@H]1CC[C@H]2[C@@H](COC[C@@H](O)CN2C(=O)Nc2ccc(F)cc2)O1)NCC1CC1	2.85% (inactive)
